Bioassay records as filed in PubChem BioAssay.
VDR inh – blocks the human vitamin D receptor | P11473 | VDR-SRC2-3 peptide fluorescence polarization, 2 h | Potency, µM, inactives show max response, negative = inhibition, hits mostly inhibitors | 400,000 compounds, 0.93% hits | AID 504847; also: potency is read from the fitted curve at half-maximal effect
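Compounds are added to VDR with labelled SRC2-3 coactivator peptide and held 2 h at room temperature. Inhibition of the VDR–peptide interaction is then read as a change in fluorescence polarization.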
G9a block – inhibitors of human histone lysine methyltransferase G9a. Q96KQ7. G9a H3K9 monomethylation, AlphaScreen, 2 h. Potency, µM (doses to about 102 µM), without a hit: top-dose activity, negative = inhibition, hits mostly inhibitors. 350,000 compounds, 8.8% hits. AID 504332; also: potency is read from the fitted curve at half-maximal effect; nearly all actives have a fitted effect of over 75% in size
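Using a bead-based AlphaScreen, monomethylated H3K9 product from 2 h room-temperature reactions (G9a 20 nM, peptide 500 nM, SAM 20 uM) was detected with 0.5 ug/mL rabbit anti-H3K9me1 antibody.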
Mm-Cpn inhibitor – blocks the Methanococcus maripaludis chaperonin Mm-Cpn; purified Mm-Cpn ATPase, ADP Transcreener TR-FRET; Potency, µM (top dose mostly 76.9 µM), for inactives: at the highest dose activity, negative = inhibition, most hits filed as inhibitors; 330,000 compounds, 0.031% hits; AID 504842; also: potency is read from the fitted curve at half-maximal effect; nearly all actives have a fitted effect of over 80% in size
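Reaction buffer contained 30 mM Tris pH 7.4, 100 mM KCl, 5 mM MgCl2 and 1 mM DTT. Mm-CPN (25 nM final) hydrolysed 10 uM ATP over 30 min at 37°C; ADP was read by HTRF.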
Sfp PPTase inh – blocks B. subtilis Sfp PPTase activity. Potency, µM, for inactives: largest response in the series, negative = inhibition, hits mostly inhibitors. 310,000 compounds, 3.5% hits. AID 1490. Q9F4F7. Biochemical Sfp PPTase activity, qHTS;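 also: the enzyme is Sfp with the accession as filed and its product quenches rhodamine fluorescence; potency is read from the fitted curve at half-maximal effect; 0% = enzyme reaction without inhibitor and -100% = no enzyme wells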
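Fluorescence-quenching assay with 15 nM Sfp, 5 uM rhodamine-CoA and 12.5 uM BHQ-2-labelled ybbR peptide in pH 7.6 Hepes/MgCl2 buffer. Enzyme was pre-incubated with compound for 15 min at room temperature. Rate was taken from the 30-min fluorescence change (525/598 nm).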
CCT chaperon mod – changes cytosolic chaperonin activity | activity change, % (no concentration beside the values), hits read low | 360,000 compounds, 0.3% hits | purified chaperonin ATPase assay, HTRF ADP detection, 30 min; in the data active = activity change below about -30%
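TRiC (40 or 20 nM final, by batch activity) in 30 mM Tris pH 7.4, 100 mM KCl, 5 mM MgCl2, 1 mM DTT was treated with compound at 76 uM single dose, then 10 uM ATP, 30 min at 37 °C. ADP was read by HTRF Transcreener.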
PLK1 PBD inh – blocks phosphopeptide binding to human PLK1 polo-box domain | P53350 | Plk1 PBD binding of FITC phosphopeptide, fluorescence polarization | Potency, µM, for the others: max response, negative = inhibition, most hits filed as inhibitors | 360,000 compounds, 2.8% hits | AID 720504; also: potency is read from the fitted curve at half-maximal effect; series mostly up to about 57 µM; nearly all actives have a fitted effect of over 65% in size
Target sequence (P53350 whole entry, looked up, the tested form may be a part): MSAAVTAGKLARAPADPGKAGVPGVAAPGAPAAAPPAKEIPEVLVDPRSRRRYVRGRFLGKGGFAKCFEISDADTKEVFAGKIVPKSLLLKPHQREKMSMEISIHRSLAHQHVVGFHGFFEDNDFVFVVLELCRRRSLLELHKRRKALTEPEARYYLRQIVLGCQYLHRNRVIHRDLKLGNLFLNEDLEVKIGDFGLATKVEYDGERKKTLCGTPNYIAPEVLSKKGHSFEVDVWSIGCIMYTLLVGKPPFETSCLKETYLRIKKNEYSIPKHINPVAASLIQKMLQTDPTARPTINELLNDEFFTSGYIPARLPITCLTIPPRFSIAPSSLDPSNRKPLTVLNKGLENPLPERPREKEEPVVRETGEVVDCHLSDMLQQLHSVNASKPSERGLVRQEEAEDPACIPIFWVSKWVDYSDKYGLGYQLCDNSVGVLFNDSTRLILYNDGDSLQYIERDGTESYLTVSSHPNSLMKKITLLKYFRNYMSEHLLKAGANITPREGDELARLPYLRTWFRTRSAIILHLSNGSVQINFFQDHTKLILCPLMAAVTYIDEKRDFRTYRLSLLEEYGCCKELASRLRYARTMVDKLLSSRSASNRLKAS
* hit, by the source's call; ? = inconclusive; / = no result given; [ ] = remark or other dose. Only some compounds are listed: those with a hit (about 10% of all), similar ones and a draw of the others. Unless noted, calls follow the shape of the dose curve; as a rule, active = well fitted curve in the direction sought with a large enough effect; inconclusive = small, poorly fitted or top-dose-only effect, or another doubt; inactive = no such curve, though single readings can be large; an effect the other way counts as inactive or inconclusive. Unless noted, % is scaled to controls: 0 for no effect and ±100 for the full control effect.

SMILES | VDR inh | G9a block | Mm-Cpn inhibitor | Sfp PPTase inh | CCT chaperon mod | PLK1 PBD inh
CCn1c(-c2ccccc2SC)n[nH]c1=S | 5% | 14µM* | -2% | 8% | 1 | -16%
CCCn1nnc(NC(=O)c2ccc(-c3cccc(Cl)c3)o2)n1 | -3% | 16%[59 µM] | -1% | -4% | -1 | -7%
CCN(CC)CC(O)CCCCCCCCC(=O)OC (stereo unspecified) | -5% | -15%[12.7 µM] | 0% | 8% | 3 | 6%
Cc1cccc(N2CCN(S(=O)(=O)c3cc(C(=O)Nc4ccc(Oc5ccccc5)cc4)ccc3F)CC2)c1C | 18% | -1%[59 µM] | / | / | / | /
CCOc1ccc(S(=O)(=O)N2CCN(C(=O)c3cc(-c4ccccc4)nn3-c3ccccc3)CC2)cc1 | -8% | 40µM* | 1% | / | -2 | -5%
Cc1cn(C2OC(COC(=O)c3ccccc3)C(O)C2Cl)c(=O)[nH]c1=O (stereo unspecified) | -5% | 50µM* | 2% | 11% | -2 | ?
CCNC(=O)CC1C(=O)N(c2cccc(OC)c2)C(=O)N1Cc1ccc(OC)c(OC)c1 (stereo unspecified) | -10% | 8%[59 µM] | / | / | / | /
CCOc1ccc(CNC(=O)CCc2c(C)nn(-c3ccc(N4CCOCC4)nn3)c2C)cc1 | 5% | -6%[59 µM] | / | / | / | /
CO[C@@H]1COC(=O)C/C=C\[C@@H](C)[C@H](OC)COC(=O)[C@H](COCc2ccccc2)NC(=O)C/C=C\[C@H]1C | / | / | / | -11% | / | /
O=C(CSC1=Nc2ccccc2C2=NC(Cc3ccccc3)C(=O)N12)Nc1ccccc1F (stereo unspecified) | 1% | -6%[59 µM] | / | / | / | /
CCOC(=O)CNC(=O)O[C@@H]1C(=O)c2cc(OC)ccc2O[C@H]1c1ccc(OC)c(Br)c1 | 5% | / | / | 22% | / | /
COc1ccc(C(=O)CSc2nnc(NC(=O)C3CC(=O)N(c4ccccc4)C3)s2)cc1 (stereo unspecified) | 7% | 45µM* | -10% | -3% | 4 | -3%
CC1(C)CC(=O)c2cnc(NC(=O)Cc3ccc(Cl)cc3)nc2C1 | -17% | -34%[12.7 µM] | -1% | 6% | -1 | 19µM*
O=C(CSc1nnc(SCc2cccc3ccccc23)s1)Nc1ccc(C(=O)O)cc1 | -19% | ? | 1% | 19% | -1 | 24µM*
O=C(Nc1ccc(S(=O)(=O)Nc2ncccn2)cc1)c1ccc(S(=O)(=O)N2CCCC2)cc1 | 6% | ? | -1% | 13% | -18 | -8%
COc1ccccc1N1CCN(CC(=O)Nc2ccc(CN3CCCCC3)cc2)CC1 | 12% | 10µM* | -1% | ? | 1 | -1%
c1cc2c(cc1C1=NNC(=NC3CC3)SC1)OCCO2 | -13% | ? | 1% | -6% | -3 | -29%
CCn1c(COc2ccc(Cl)cc2)nnc1SCc1ccc(C#N)cc1 | 4% | 40µM* | 0% | 12% | 0 | ?
Cc1ccc(COc2ccc3oc(-c4ccccc4)c(C(=O)O)c3c2)cc1 | -2% | -19%[59 µM] | / | / | / | /
CC1(C)CC(=O)C=C(NNC(=O)c2ccccc2)C1 | -21% | 7%[59 µM] | -1% | 15% | -3 | -9%
Cc1cc(/C=N/n2cnnc2)c(C)n1-c1ccc(Cl)cc1 | ? | 14µM* | 1% | -9% | -6 | -10%
CN(CCO)c1ccc(C=NNc2ccc([N+](=O)[O-])cc2S(=O)(=O)Nc2ccccc2C(=O)O)cc1 | 79µM* | / | -1% | / | -2 | 21µM*
COC(=O)Cc1c(C)c2ccc3c(c2oc1=O)CN(Cc1ccc(Cl)cc1)CO3 | 6% | -24%[59 µM] | / | / | / | /
COc1ccc2[nH]cc(CCNc3ncnc4ccc(-c5ccccc5C#N)cc34)c2c1 | -6% | / | / | 15% | / | /
COC(=O)C1CCN(C(=O)CSc2nc3ccc(OC)cc3[nH]2)CC1 | -14% | 50µM* | -10% | 11% | 1 | ?
CC(=O)c1ccc(NC(=O)c2ccc(-c3nc(COc4ccc(C)cc4)c(C)o3)cc2)cc1 | -5% | ? | / | / | / | /
